Results on 5 molecules are retold here after PubChem BioAssay.

Activity calls are given as the source filed them.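 Rule for the calls, unless noted: active = inhibition above 20% together with a positive visual image hit; inconclusive = visual image hit but inhibition not above 20%; inactive = no visual image hit.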

Assay [1] in a line: inhibitors of TNFa-induced NFkB p65 translocation, primary screen, imaging, HUVEC, MLSMR starter and 10KST1 sets (AID 438).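 For inhibition: signal is the nuclear over cytoplasmic p65 intensity ratio per well.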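 Note: compound added about 3h40 before a 20 min TNFalpha stimulation.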 The settings on record: HUVEC TNFa-induced p65 nuclear translocation; cell count: measured here: nuclei count (cytotoxicity indicator), at 2.08 µM; inhibition: at 2 µM, stronger effect = higher value, 0% TNFa-plus-vehicle, 100% no-TNFa wells.
Assay [2] is described as follows: reduction of polyQ htt aggregates in cells – imaging, exon1htt(103Q)mCFP cells, high-content imaging, primary screen (AID 483;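 active = visual image review flags a hit and inhibition of aggregation exceeds 20%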;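 note: compound exposure lasted 3 days before fixation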;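 for nuclei count: percent of the per-plate median nuclei count of sample wells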). The settings on record: exon1htt(103Q)mCFP cell line, aggregate imaging, at 2 µM; inhibition of aggregation: stronger effect = higher value; nuclei count: measured here: cell count, toxicity.
Assay [3] is described as follows: endothelial E-selectin expression blockers – imaging, HUVEC, immunofluorescence, MLSMR starter and 10KST1 sets, primary screen (AID 487;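 active = visually confirmed hit in the image check and inhibition above 20%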;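 for inhibition: signal is fraction of cell area covered by stained E-selectin grains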;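 for nuclei count: 100% = median nuclei count of all wells on the same plate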). The settings on record: HUVEC TNFalpha-induced E-selectin immunofluorescence imaging, at 2 µM; inhibition: stronger effect = higher value; nuclei count: measured here: cell number, toxicity.
The nature of assay [4]: Primary imaging screen for DUSP6 inhibitors that restore phospho-Erk in transfected HeLa cells, chemical complementation (AID 609;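 active = compounds giving at least 50% inhibition in the cell-based MKP-3 phosphatase rescue imaging test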;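 for inhibition: phospho-Erk level distribution per well compared with pooled transfected vehicle control wells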). As to conditions: HeLa MKP-3 transfected, phospho-Erk imaging KS statistic, at 10 µM, cells stimulated with TPA for 15 min.
In assay [5] the target is Dual specificity protein phosphatase 6 (Homo sapiens) (UniProt Q16828). The assay is described as above. As to conditions: HeLa MKP-3 transfected, phospho-Erk imaging KS statistic; at 10 µM; stronger effect = higher value; cells stimulated with TPA for 15 min.
For assay [6], the target named is Voltage-gated potassium channel subunit beta-2 (Rattus norvegicus) (UniProt P62483). The assay can be described thus: inhibitors of rat Kvbeta2 reductase activity – biochemical, NADPH fluorescence, primary screen (AID 622;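 active = fluorescence slope higher than the sample average by over 3 SD, cut at about -0.22 in these data, passing the limit was not always enough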;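 note: slope of raw intensity against log time taken from 70 to 1610 s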). As to conditions: recombinant KvBeta, 4-cyanobenzaldehyde reduction, at 10 µM, stronger effect = higher value.
The target is the same in assay [7]. Kind of assay: enhancers of rat Kvbeta2 NADPH turnover – biochemical, NADPH fluorescence, primary screen (AID 623;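 active = NADPH fluorescence slope more negative than the mean of all samples by about 3 SD, 99.7% confidence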;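 note: fluorescence intensity change per second fitted from 20 to 320 s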). The settings on record: Recombinant KvBeta, NADPH fluorescence decrease slope, 10 min; at 10 µM; stronger effect = lower value.
Assay [8] concerns the target Alpha-2C adrenergic receptor (Homo sapiens) (UniProt P18825). The assay can be described thus: compounds altering alpha2C-coupled GIRK flux – cell-based, HEK293 alpha2C/GIRK1/2, thallium flux, primary screen (AID 624;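 active = fluorescence slope after compound addition differing from the mean of all screened samples at 99.7% confidence, in either direction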;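 note: slope of fluorescence ratio to pre-addition baseline per second over 15 to 24 s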). As to conditions: thallium flux BTC fluorescence, at 10 µM, actives lie on both sides.
In assay [9] the target is Muscarinic acetylcholine receptor M4 (Homo sapiens) (UniProt P08173). Kind of assay: M4-linked GIRK flux change, two-sided – cell-based, HEK293 M4/GIRK, thallium flux, BTC-AM, M4 allosteric agonist project, primary screen (AID 625;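 active = fluorescence slope after compound addition differing from the mean of all tested samples at 99.7% confidence, mostly higher but some lower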;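 note: thallium influx through GIRK channels coupled to M4 in HEK293 cells with BTC-AM dye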). As to conditions: at 10 µM, actives lie on both sides.
A short description of assay [10]: inhibitors of larval lipid processing in zebrafish, primary screen, whole organism, PED6 fluorescence, gall bladder and intestine (AID 686;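 active = a full or partial loss of lipid-probe fluorescence in the fish gall bladder, intestine or both, judged by eye; inactive = no fluorescence loss, or compound toxic to the fish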;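 note: larvae 5 to 7 days old with five fish per well; signal comes from phospholipase A2 cleavage of quenched PED6 carried via bile; overnight exposure to compound and PED6 before scoring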). As to conditions: Zebrafish larvae PED6 lipid processing, fluorescence scoring; screened at 20 µM (by protocol).
A short description of assay [11]: loss of swimming-algae plug formation – whole organism, Chlamydomonas reinhardtii, WT vs cilia-less mutant, absorbance, 96-well, primary screen (AID 463189;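 active = inhibition at or above 50% relative to wild type and mutant plate controls; inactive = inhibition below 50%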;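 note: 0% = wild type cc124 cells in DMSO and 100% = ciliumless bld1 mutant cells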). As to conditions: Chlamydomonas reinhardtii gravitaxis, OD600 absorbance, 2 days; at 10 µM; stronger effect = higher value.
Assay [12] is described as follows: blockers of RIG-like receptor reporter activation – cell-based, Sendai virus stimulus, luciferase, 10K MLSCN set, TLR/RLR signaling modifier project, primary screen (AID 602276;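 active = inhibition at or above 50% at 10 µM; inactive = inhibition below 50%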;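 note: firefly luciferase from ISG56 promoter only with Renilla not read in this screen; 0% = Sendai virus plus DMSO and 100% = medium plus DMSO without virus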). The settings on record: HEK293 RL24 IRF3 luciferase reporter, at 10 µM, stronger effect = higher value.
The nature of assay [13]: TLR3 IRF3 reporter activation blockers – cell-based, poly I:C stimulus, luciferase, 10K MLSCN set, primary screen (AID 602277;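 active = inhibition of the reporter signal at or above 50%; inactive = inhibition below 50%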). The settings on record: HEK293-TLR3 RL24 IRF3 luciferase reporter, at 10 µM, stronger effect = higher value.
Where [14] appears, read: measured here: cell density z-score.
The mark [15] stands for this setting: measured here: nuclear c-Myc green intensity z-score.
Setting [16] is: measured here: nuclear pErk red intensity z-score, stronger effect = higher value.

Sequence of Voltage-gated potassium channel subunit beta-2 (Rattus norvegicus) (P62483 whole entry, looked up): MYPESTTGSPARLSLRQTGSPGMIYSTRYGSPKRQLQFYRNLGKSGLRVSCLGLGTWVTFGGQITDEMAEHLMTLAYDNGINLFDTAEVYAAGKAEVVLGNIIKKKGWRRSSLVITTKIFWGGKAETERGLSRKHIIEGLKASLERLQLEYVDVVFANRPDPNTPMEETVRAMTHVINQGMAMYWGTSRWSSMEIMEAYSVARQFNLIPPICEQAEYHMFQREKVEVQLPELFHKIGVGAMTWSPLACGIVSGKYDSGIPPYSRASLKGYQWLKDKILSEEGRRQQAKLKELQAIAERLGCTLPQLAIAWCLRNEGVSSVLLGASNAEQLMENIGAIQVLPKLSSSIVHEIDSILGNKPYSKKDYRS
Sequence of Alpha-2C adrenergic receptor (Homo sapiens) (P18825 whole entry, looked up): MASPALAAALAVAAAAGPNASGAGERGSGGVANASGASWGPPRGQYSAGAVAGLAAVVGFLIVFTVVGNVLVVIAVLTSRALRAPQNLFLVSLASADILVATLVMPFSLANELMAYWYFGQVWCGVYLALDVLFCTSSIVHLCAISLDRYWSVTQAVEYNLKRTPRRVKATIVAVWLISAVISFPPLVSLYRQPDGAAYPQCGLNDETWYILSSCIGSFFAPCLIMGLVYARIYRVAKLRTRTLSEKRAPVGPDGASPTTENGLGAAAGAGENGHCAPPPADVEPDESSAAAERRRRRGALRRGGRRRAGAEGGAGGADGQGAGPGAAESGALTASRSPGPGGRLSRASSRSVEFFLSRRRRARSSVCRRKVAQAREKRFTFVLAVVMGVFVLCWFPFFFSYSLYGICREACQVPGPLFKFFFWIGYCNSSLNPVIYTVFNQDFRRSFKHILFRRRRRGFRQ
Sequence of Dual specificity protein phosphatase 6 (Homo sapiens) (Q16828 whole entry, looked up): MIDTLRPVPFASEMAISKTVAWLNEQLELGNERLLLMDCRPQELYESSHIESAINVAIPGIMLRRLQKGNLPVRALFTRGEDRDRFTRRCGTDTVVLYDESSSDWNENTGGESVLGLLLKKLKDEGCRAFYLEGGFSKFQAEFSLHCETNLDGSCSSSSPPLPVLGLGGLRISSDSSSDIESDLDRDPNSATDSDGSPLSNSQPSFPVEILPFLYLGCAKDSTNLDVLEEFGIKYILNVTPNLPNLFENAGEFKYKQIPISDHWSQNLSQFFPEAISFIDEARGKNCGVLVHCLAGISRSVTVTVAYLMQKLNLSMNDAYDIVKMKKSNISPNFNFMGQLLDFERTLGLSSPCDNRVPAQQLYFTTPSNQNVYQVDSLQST
Sequence of Muscarinic acetylcholine receptor M4 (Homo sapiens) (P08173 whole entry, looked up): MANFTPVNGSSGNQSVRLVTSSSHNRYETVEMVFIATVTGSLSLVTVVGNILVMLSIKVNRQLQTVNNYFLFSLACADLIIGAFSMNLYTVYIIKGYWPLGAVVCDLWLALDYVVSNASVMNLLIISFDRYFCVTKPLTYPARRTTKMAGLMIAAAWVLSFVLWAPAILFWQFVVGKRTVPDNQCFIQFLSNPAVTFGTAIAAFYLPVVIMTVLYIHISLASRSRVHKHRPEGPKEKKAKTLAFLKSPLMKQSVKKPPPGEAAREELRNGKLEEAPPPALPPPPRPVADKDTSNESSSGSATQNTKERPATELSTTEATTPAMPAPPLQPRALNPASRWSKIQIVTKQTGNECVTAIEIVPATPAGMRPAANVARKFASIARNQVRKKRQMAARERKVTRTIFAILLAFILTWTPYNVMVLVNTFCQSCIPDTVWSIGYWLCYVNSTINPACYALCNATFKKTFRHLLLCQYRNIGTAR

`CC(CN1CCN(C)CC1)OC(=O)c1ccc(Cl)cc1Cl` (stereo not given): the cell count in assay [1] stood at 495. Further, the inhibition in [1] is 2.7% (inactive); in assay [3], 5.7% (inactive); in assay [5] it was -0.624% (inactive); in assay [11] it was 136% (active); in assay [12], 11.3% (inactive); in [13], 23.1% (inactive). Moreover, the inhibition of aggregation in [2] is -4.3% (inactive). The nuclei count worked out at 89.3% in assay [2] and 93.6% in assay [3]. In addition, the z-score in [4] (setting [14]) is 0.0987; in assay [4] (setting [15]), 0.463; in [4] (setting [16]), -0.406. Besides, the fluorescence slope in assay [6] is -0.4 (inactive); in assay [9] it was 0.00468 (inactive). The NADPH fluorescence slope in assay [7] is -7.7e-06 (inactive). For the same molecule, the slope in [8] was 0.00282 (inactive). Moreover, the call in assay [10] was inactive.
As to `CC(=O)C1=C(NC(=O)c2ccccc2F)C[C@@H]2[C@H]1C2(C)C`, in assay [1], the cell count was 511. The inhibition in [1] is 0.8% (inactive); in assay [3] it was -94.2% (inactive); in [5] it was 11.9% (inactive); in assay [11] it was 13.1% (inactive); in assay [12], -7.48% (inactive); in assay [13] it was -10.2% (inactive). The inhibition of aggregation in [2] is -2.1% (inactive). The results for the nuclei count in assay [2] and in [3] were 99.3% and 126%, respectively. In addition, the z-score in assay [4] (setting [14]) is 0.289; in [4] (setting [15]), -1.02; in assay [4] (setting [16]) it was 0.959. Further, the figures for the fluorescence slope in assay [6] and in assay [9] were -0.395 (inactive) and 0.00577 (inactive), respectively. Further, the NADPH fluorescence slope in [7] is -7.2e-05 (inactive). In assay [8], the slope is 0.00586 (inactive). In addition, the outcome in assay [10] was inactive.
As for `CC(=O)Nc1ccc(Oc2ccc3nc(C)[nH]c3c2)cc1`, the cell count in assay [1] was 566. Further, the inhibition in assay [1] was -6.8% (inactive); in assay [3] it was -129% (inactive); in [5] it was 13.7% (inactive); in assay [11], 5.53% (inactive); in assay [12], -8.22% (inactive); in assay [13], -0.929% (inactive). The inhibition of aggregation in assay [2] is 13% (inactive). In addition, the nuclei count was 95.6% in assay [2] and 133% in assay [3]. Besides, the z-score was -0.271 in assay [4] (setting [14]), -0.885 in [4] (setting [15]) and -1.67 in [4] (setting [16]). In addition, the fluorescence slope in assay [6] was -0.504 (inactive); in [9], 0.00521 (inactive). Further, in assay [7], the NADPH fluorescence slope was -3.4e-05 (inactive). Further, the slope in [8] is 0.00532 (inactive). For the same molecule, the result in assay [10] was inactive.
With `CC(NC(=O)Nc1nccs1)(C(F)(F)F)C(F)(F)F`, the cell count in assay [1] is 649. The inhibition in assay [1] was -2.2% (inactive); in assay [3], -11.3% (inactive); in [5], -0.233% (inactive); in assay [11] it was -9.58% (inactive); in assay [12], 1.15% (inactive); in assay [13], 56.3% (active). Further, in assay [2], the inhibition of aggregation is 0.8% (inactive). Also, the nuclei count in [2] worked out at 108%; in assay [3] it was 107%. Moreover, the z-score is -0.519 in assay [4] (setting [14]), -0.302 in assay [4] (setting [15]) and -0.913 in assay [4] (setting [16]). Also, the results for the fluorescence slope in [6] and in assay [9] were -0.47 (inactive) and 0.00776 (inactive), respectively. The NADPH fluorescence slope in [7] is -3.5e-05 (inactive). Moreover, in assay [8], the slope was 0.00627 (inactive). The call in [10] was inactive.
As for `CCOC(=O)c1ccc(N2C(=O)CC(Sc3nnc(C)s3)C2=O)cc1` (stereo not given), in [1], the cell count amounted to 627. Moreover, the inhibition in assay [1] is -1.6% (inactive); in assay [3], -62.1% (inactive); in assay [5], -5.81% (inactive); in assay [11], 30.9% (inactive); in assay [12] it was 1.68% (inactive); in assay [13], 7% (inactive). In [2], the inhibition of aggregation was -10.1% (inactive). Besides, the nuclei count in [2] turned out to be 98%; in [3], 104%. Further, the values for the z-score in assay [4] (setting [14]), in assay [4] (setting [15]) and in assay [4] (setting [16]) were 0.196, -1.44 and -0.8, respectively. Besides, the values for the fluorescence slope in [6] and in assay [9] were -0.471 (inactive) and 0.00572 (inactive), respectively. Moreover, the NADPH fluorescence slope in assay [7] was -1.4e-05 (inactive). Moreover, the slope in assay [8] was 0.0059 (inactive). For the same molecule, the call in assay [10] was inactive.
